High-throughput results as filed in PubChem BioAssay.
A selection: hits, their analogues and other compounds. The true share with any hit is near 12%.
Sfp inh: qHTS Assay for Inhibitors of Bacillus subtilis Sfp phosphopantetheinyl transferase (PPTase); 4'-phosphopantetheinyl transferase ffp (Bacillus subtilis), Q9F4F7; Biochemical Sfp PPTase activity, qHTS; Potency, µM, without a hit: largest response in the series, negative = inhibition, most hits filed as inhibitors; hit rate 3.5% among 310,000; AID 1490, 2009;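 note: the enzyme is Sfp with the accession as filed and its product quenches rhodamine fluorescence; 0% = enzyme reaction without inhibitor and -100% = no enzyme wells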
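Fluorescence-quenching assay: 15 nM Sfp-PPTase preincubated 15 min at room temperature with compound, then 5 uM rhodamine-CoA and 12.5 uM BHQ-2-labelled YbbR peptide added. Fluorescence (ex 525/em 598 nm) read at start and after 30 min; difference gives rate.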
HP1b binding inh: HTS for Inhibitors of HP1-beta Chromodomain Interactions with Methylated Histone Tails; hit rate 0.56% among 390,000; Potency, µM (top dose mostly 114 µM), for inactives: top-dose activity change, negative = inhibition, actives largely listed as inhibitors; AlphaScreen HP1-beta / biotin-H3K9me3 peptide binding; AID 540317, 2011; note: nearly all actives have a fitted effect of over 70% in size
Target sequence (P83916 whole entry, looked up): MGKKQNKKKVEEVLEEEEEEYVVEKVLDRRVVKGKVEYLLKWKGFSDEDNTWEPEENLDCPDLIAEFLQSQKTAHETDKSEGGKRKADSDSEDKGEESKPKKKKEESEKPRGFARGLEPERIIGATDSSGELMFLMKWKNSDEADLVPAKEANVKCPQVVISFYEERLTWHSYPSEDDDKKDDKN
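HP1-beta protein (50 nM final) preincubated 30 min at room temperature with biotinylated H3(1-18)K9me3 peptide (50 nM) in PBS pH 7.4, 0.01% Tween-20, then compound added for 30 min. AlphaScreen streptavidin donor/nickel chelate acceptor beads (10 ug/mL final), 30 min dark, luminescence read.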
JMJD2A Tudor: qHTS Assay for Inhibitors of JMJD2A-Tudor Domain; Potency, µM (highest dose often 114 µM), for inactives: at the top dose activity change, negative = inhibition, hits mostly inhibitors; AlphaScreen JMJD2A-Tudor / H3K4me3 peptide binding; AID 504339, 2011; hit rate 4.4% among 390,000; Lysine-specific demethylase 4A (Homo sapiens), O75164; note: % is set by controls: 0 for no effect and ±100 for the full control effect; nearly all actives have a fitted effect of over 50% in size
G9a inh: qHTS Assay for Inhibitors of Histone Lysine Methyltransferase G9a; Histone-lysine N-methyltransferase EHMT2 (Homo sapiens), Q96KQ7; AID 504332, 2011; hit rate 8.8% among 350,000; Potency, µM (series often up to 102 µM), inactives show at the highest dose activity, negative = inhibition, hits mostly inhibitors; G9a H3K9 monomethylation, AlphaScreen, 2 h; note: % is set by controls: 0 for no effect and ±100 for the full control effect; nearly all actives have a fitted effect of over 75% in size
Target sequence (Q96KQ7 913-1193 limits assumed): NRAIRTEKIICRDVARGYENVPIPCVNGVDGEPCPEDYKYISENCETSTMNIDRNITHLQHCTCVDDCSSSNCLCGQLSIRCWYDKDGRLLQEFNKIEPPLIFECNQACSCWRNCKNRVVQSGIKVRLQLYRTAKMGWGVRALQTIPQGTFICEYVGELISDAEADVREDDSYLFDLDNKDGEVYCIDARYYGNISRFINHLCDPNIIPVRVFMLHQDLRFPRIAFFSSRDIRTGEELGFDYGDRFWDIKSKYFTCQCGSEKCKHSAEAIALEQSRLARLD
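Signal arises when biotinylated H3K9 peptide, once monomethylated, bridges streptavidin donor and antibody-captured acceptor beads. Enzyme at 20 nM was preincubated 15 min with test compounds; peptide 500 nM and SAM 20 uM then reacted for 2 h.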
PLK1 PBD inh: qHTS for Inhibitors of PLK1-PDB (polo-like kinase 1 - polo-box domain): Primary Screen; Serine/threonine-protein kinase PLK1 (Homo sapiens), P53350; Potency, µM, without a hit: max response, negative = inhibition, actives largely listed as inhibitors; Plk1 PBD binding of FITC phosphopeptide, fluorescence polarization; hit rate 2.8% among 360,000; note: series mostly up to about 57 µM; % is set by controls: 0 for no effect and ±100 for the full control effect; nearly all actives have a fitted effect of over 65% in size
BAZ2B inh: qHTS Assay for Inhibitors of BAZ2B; Bromodomain adjacent to zinc finger domain protein 2B (Homo sapiens), Q9UIF8; AlphaScreen BAZ2B-H3K14Ac peptide displacement; Potency, µM (highest dose often 114 µM), for inactives: top-dose activity change, negative = inhibition, usual class: inhibitors; hit rate 4.4% among 360,000; AID 504333, 2011; note: % is set by controls: 0 for no effect and ±100 for the full control effect; nearly all actives have a fitted effect of over 60% in size
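AlphaScreen displacement of biotin-H3(5-23)K14Ac peptide (50 nM final) from BAZ2B (50 nM final) in PBS pH 7.4, 0.01% Tween-20; complex preformed 30 min RT, then compounds (top 110 uM) 30 min RT, beads 20 min dark.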
* hit, by the source's call; [ ] = another dose, or the depositor's remark. Calls come from the whole dose curve; as a rule, active = well fitted curve in the direction sought with a large enough effect; inconclusive = small, poorly fitted or top-dose-only effect, or another doubt; inactive = no such curve, though single readings can be large; an effect the other way counts as inactive or inconclusive. Potency is the fitted concentration of half-maximal effect.

`COc1cccc(CSCC(=O)NCCc2ccccc2)c1OC` gave Sfp inh 6.6%, HP1b binding inh 24.2%, JMJD2A Tudor -1.4%, G9a inh 5.1%, PLK1 PBD inh -3.1% and BAZ2B inh 4.6%.
Screening COc1cccc(NC(=O)CSc2ccc(-c3ccco3)nn2)c1 returned Sfp inh 50.1µM*, HP1b binding inh 13.1%, JMJD2A Tudor -26.5%, G9a inh -25.7%, PLK1 PBD inh -18.6% and BAZ2B inh inconclusive.
For O=C(NCc1ccc(Cl)cc1)N1CCN(C(=O)c2ccccc2)CC1 the results were PLK1 PBD inh 0.7%.
For Cc1c(C(=O)Nc2c(F)cccc2F)sc2ncn(Cc3ccccc3F)c(=O)c12 the results were HP1b binding inh -10.4%, JMJD2A Tudor -15.7%, G9a inh -6.1%[59 µM] and BAZ2B inh -2.4%.
CCN1C(=O)/C(=C2/C=CC=CN2C)SC1=S was read as Sfp inh inconclusive, HP1b binding inh inconclusive, JMJD2A Tudor -23.8%, G9a inh inconclusive, PLK1 PBD inh -10.3% and BAZ2B inh inconclusive.
For COc1cc2c(cc1OC)C1=C(C#N)CC/C(=N\S(=O)(=O)c3ccccc3)N1CC2 the results were Sfp inh -11.8%, HP1b binding inh 29.1%, JMJD2A Tudor -30.3%, G9a inh 79.4µM*, PLK1 PBD inh 0.5% and BAZ2B inh -5.4%.
`Cc1noc(C)c1COC(=O)/C=C/c1ccc(Cl)cc1` gave Sfp inh -16.7%, HP1b binding inh 51.5%, JMJD2A Tudor inconclusive, G9a inh 91.9%, PLK1 PBD inh 11.9µM* and BAZ2B inh 68.3%.
Screening O=C(NCCCn1ccnc1)C(=O)NCC1OCCCN1S(=O)(=O)c1ccc(F)cc1 (stereo not drawn) returned Sfp inh 22.1%, HP1b binding inh 15.1%, JMJD2A Tudor -33.0%, G9a inh -4.1%, PLK1 PBD inh -9.1% and BAZ2B inh 50.1µM*.
Screening O=C(CN1C(=O)NC2(CCCCC2)C1=O)N1CCN(S(=O)(=O)c2ccc(F)c(F)c2F)CC1 returned HP1b binding inh inconclusive, JMJD2A Tudor -4.8%, G9a inh inconclusive, PLK1 PBD inh -6.6% and BAZ2B inh 3.2%.
For CCCSc1nc(C)c(-c2csc(C(C#N)=C3CCCC3)n2)cc1C#N the results were Sfp inh 70.8µM*, HP1b binding inh 1.3%, JMJD2A Tudor 50.1µM*, G9a inh inconclusive, PLK1 PBD inh -4.1% and BAZ2B inh 20µM*.
For CC1CC(C)CN(C(=O)CCc2nnc3ccc(N4CCCCC4)nn23)C1 (stereo not drawn) the results were Sfp inh 6.8%, HP1b binding inh 11.3%, JMJD2A Tudor 39.8µM*, G9a inh 79.4µM*, PLK1 PBD inh 29.9µM* and BAZ2B inh -22.2%.
CCCCCCCCNS(=O)(=O)CCNCc1ccccc1OC was read as HP1b binding inh 37.2%, JMJD2A Tudor -7.9% and PLK1 PBD inh -0.1%.
`CC[n+]1c(/C=C/c2ccc(OC(C)=O)c(OC)c2)ccc2ccccc21` gave Sfp inh -14.7%, HP1b binding inh -27.2%, JMJD2A Tudor inconclusive, G9a inh 25.1µM*, PLK1 PBD inh -9.7% and BAZ2B inh -7.7%.
Screening Cc1cc(NC(=S)NC(=O)c2ccco2)c2ccccc2n1 returned Sfp inh 28.2µM*, HP1b binding inh 16.1%, JMJD2A Tudor inconclusive, G9a inh inconclusive, PLK1 PBD inh -14.8% and BAZ2B inh -5.2%.
O=c1[nH]c(=O)c2[nH]c(=O)[nH]c2[nH]1 was read as Sfp inh 8.8% and G9a inh -39.3%[12.7 µM].
For CN=c1scc(C)n1/N=C/c1cc(Br)c(O)c(Br)c1 the results were Sfp inh -20.7%, HP1b binding inh -9.8%, JMJD2A Tudor inconclusive, G9a inh 11.2µM*, PLK1 PBD inh -20.3% and BAZ2B inh 35.5µM*.
`O=c1[nH]c(CN2CCN(C/C=C/c3ccccc3)CC2)nc2ccccc12` gave Sfp inh -1.0%, HP1b binding inh 4.3%, JMJD2A Tudor -32.8%, G9a inh inconclusive, PLK1 PBD inh -1.2% and BAZ2B inh 3.8%.
Screening CN(C)CCN(C(=O)c1ccc(S(=O)(=O)N(C)C)cc1)c1nc2cc3c(cc2s1)OCCO3 returned Sfp inh -5.7%, HP1b binding inh 9.9%, JMJD2A Tudor -14.7%, G9a inh 56.2µM* and PLK1 PBD inh inconclusive.
O=C1C=C(N(CCO)Cc2ccccc2)c2ccccc2C1=O was read as Sfp inh 2.0%, HP1b binding inh inconclusive, JMJD2A Tudor -34.6%, G9a inh 50.1µM*, PLK1 PBD inh -26.2% and BAZ2B inh inconclusive.
Screening Cn1cccc1/C=N/n1c(-c2ccccc2)n[nH]c1=S returned Sfp inh 1.5%, HP1b binding inh inconclusive, JMJD2A Tudor 3.55µM*, G9a inh 2.1%[0.501 µM], PLK1 PBD inh inconclusive and BAZ2B inh inconclusive.
Cc1oc2ncn(C)c(=O)c2c1C(=O)N1CCN(c2ccccc2)CC1 was read as HP1b binding inh 10.0%, JMJD2A Tudor -20.9%, G9a inh -1.2%[59 µM] and BAZ2B inh -1.4%.
COc1cc(OC)c(CN2CCC(Cc3ccccc3)CC2)cc1Br was read as Sfp inh -18.6%, HP1b binding inh 0.3%, JMJD2A Tudor 25.1µM*, PLK1 PBD inh -5.4% and BAZ2B inh 56.2µM*.
Screening O=S(=O)(c1ccc(Cl)s1)N1CCN(CCc2ccccc2)CC1 returned Sfp inh 4.5%, HP1b binding inh 28.1%, JMJD2A Tudor -6.9%, PLK1 PBD inh -12.8% and BAZ2B inh -11.8%.
For Cc1ccccc1NC(=O)CSc1nc2ccccc2c(=O)n1CC1CCCO1 (stereo not drawn) the results were Sfp inh 9.8%, HP1b binding inh -22.7%, JMJD2A Tudor -14.7%, G9a inh 8.1%, PLK1 PBD inh -14.7% and BAZ2B inh -7.0%.
O=C(NCc1ccc(Cl)cc1)c1cc(S(=O)(=O)N2CCCCC2)c[nH]1 was read as Sfp inh 1.4%, HP1b binding inh 36.6%, JMJD2A Tudor -16.6%, G9a inh 15.6%, PLK1 PBD inh 5.8% and BAZ2B inh inconclusive.
For O=C(NCCCn1ccnc1)/C(=C\c1ccc(Br)cc1)NC(=O)c1ccccc1 the results were Sfp inh 10.7%, HP1b binding inh 11.2%, JMJD2A Tudor inconclusive, G9a inh 21.4%, PLK1 PBD inh 10.6µM* and BAZ2B inh -37.5%.
`O=C(CN(CCc1ccccc1)S(=O)(=O)c1ccc(Br)cc1)NCc1ccc(Cl)cc1` gave HP1b binding inh 7.9%, JMJD2A Tudor 14.1µM*, G9a inh inconclusive and BAZ2B inh inconclusive.
